Measured values as given in PubChem BioAssay AID1942 (Johns Hopkins Ion Channel Center, 2009).
About 580 (24%) of roughly 2,400 compounds were called active. These entries were drawn from the full list. Values without a mark were called inactive.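 Rule for the calls: active = activity change at or above the mean plus 3 SD of buffer wells without dofetilide, per plate; inactive = the rest.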

These compounds were tested against Potassium voltage-gated channel subfamily KQT member 2 (Rattus norvegicus) (UniProt O88943) (assay: KCNQ2 potentiation in CHO cells – cell-based, FluxOR thallium flux, counter-screen for hERG block protector project, confirmation (AID 1942;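 note: normalized value minus buffer-control mean plus three SD of buffer wells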)). Settings: FluxOR thallium flux fluorescence, at 10 µM, hits give high values.
Chain of Potassium voltage-gated channel subfamily KQT member 2 (Rattus norvegicus) (O88943 whole entry, looked up): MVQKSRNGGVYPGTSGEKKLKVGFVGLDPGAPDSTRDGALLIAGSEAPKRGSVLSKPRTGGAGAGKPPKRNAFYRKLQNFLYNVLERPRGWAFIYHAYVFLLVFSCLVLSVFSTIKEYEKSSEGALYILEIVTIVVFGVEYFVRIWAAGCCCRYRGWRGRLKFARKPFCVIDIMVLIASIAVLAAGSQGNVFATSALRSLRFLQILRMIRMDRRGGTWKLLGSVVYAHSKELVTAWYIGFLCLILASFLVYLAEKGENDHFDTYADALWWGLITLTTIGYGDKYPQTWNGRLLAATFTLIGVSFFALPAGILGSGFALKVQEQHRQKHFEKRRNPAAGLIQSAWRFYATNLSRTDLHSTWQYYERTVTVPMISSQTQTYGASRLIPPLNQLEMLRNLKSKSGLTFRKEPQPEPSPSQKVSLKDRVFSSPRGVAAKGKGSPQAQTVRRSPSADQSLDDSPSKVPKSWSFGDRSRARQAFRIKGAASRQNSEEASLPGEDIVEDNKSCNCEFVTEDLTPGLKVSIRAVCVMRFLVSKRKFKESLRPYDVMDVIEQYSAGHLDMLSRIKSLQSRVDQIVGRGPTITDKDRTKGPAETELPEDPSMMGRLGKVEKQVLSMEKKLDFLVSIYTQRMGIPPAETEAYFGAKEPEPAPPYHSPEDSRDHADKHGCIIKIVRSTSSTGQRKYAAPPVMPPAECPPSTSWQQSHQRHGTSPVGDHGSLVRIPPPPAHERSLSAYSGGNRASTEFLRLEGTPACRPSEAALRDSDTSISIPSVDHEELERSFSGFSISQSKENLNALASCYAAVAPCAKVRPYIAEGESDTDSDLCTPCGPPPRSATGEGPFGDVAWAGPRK

**Q.** For CC(C)NC(=O)Nc1n[nH]c(Nc2ccc(Cl)cc2)n1, which activity change, less the hit threshold is on record?
**A.** 13.2% (active)

**Q.** With O=C(CC(=O)c1ccccc1O)c1cccc(F)c1 as the compound, how does the activity change, less the hit threshold read?
**A.** -11.1%

**Q.** Which activity change, less the hit threshold does the source give for COc1ccccc1C(=O)NNC(=S)NC(=O)c1sc2ccccc2c1Cl here?
**A.** 19.7% (active)

**Q.** How did the activity change, less the hit threshold turn out when COCCCNC(=O)CCc1nnc(Cc2ccc(-c3ccccc3)cc2)o1 was run?
**A.** -5.1%

**Q.** O=C(N/N=C/c1ccc(-c2ccccc2)o1)c1ccccc1O was tested. Which activity change, less the hit threshold did it give?
**A.** -5.7%

**Q.** COc1ccc(CCN2C(=O)CSC2=S)cc1OC was tested. Which activity change, less the hit threshold did it give?
**A.** -24%

**Q.** For CC(C)CN1C(=O)/C(=C/c2cccs2)NC1=S, which activity change, less the hit threshold is on record?
**A.** 83.6% (active)

**Q.** FC(F)c1nnc2c(Cl)cc(C(F)(F)F)cn12 was tested. Which activity change, less the hit threshold did it give?
**A.** -8%

**Q.** Which activity change, less the hit threshold does the source give for Cn1ncc2c(O/N=C(\N)c3ccc(C(F)(F)F)cc3)ncnc21 here?
**A.** -7.2%

**Q.** COc1ccc(C(=O)NC(=S)N2CCC(C)CC2)cc1Br was tested. Which activity change, less the hit threshold did it give?
**A.** 51% (active)

**Q.** For Oc1c(Br)cc(Cl)cc1C=Nc1ccccc1Br, which activity change, less the hit threshold is on record?
**A.** 28.2% (active)

**Q.** With COc1cccc(OCC(=O)NNC(=O)C(=O)Nc2ccc(OC)cc2OC)c1 as the compound, how does the activity change, less the hit threshold read?
**A.** 15.4% (active)

**Q.** Which activity change, less the hit threshold does the source give for Cn1c(=O)c2sccc2n(Cc2cccc(Br)c2)c1=O here?
**A.** -20.7%

**Q.** With Cc1ccc(S(=O)(=O)n2cnc3ccccc32)c(C)c1 as the compound, how does the activity change, less the hit threshold read?
**A.** -9%

**Q.** With COc1cccc(C=NCC(C)N=Cc2cccc(OC)c2O)c1O (stereo unspecified) as the compound, how does the activity change, less the hit threshold read?
**A.** -2.9%

**Q.** Cc1ccc(C(=O)NC(=S)N(C)C2CCCCC2)cc1 was tested. Which activity change, less the hit threshold did it give?
**A.** 5.4% (active)

**Q.** Which activity change, less the hit threshold does the source give for O=C(COc1ccc2ccccc2c1)NNC(=O)C(=O)Nc1ccccc1 here?
**A.** 47.2% (active)

**Q.** How did the activity change, less the hit threshold turn out when Cc1csc(NC(=O)C2C3C=CC(C3)C2C(=O)O)n1 (stereo unspecified) was run?
**A.** -13.2%

**Q.** How did the activity change, less the hit threshold turn out when COC(=O)CCn1[nH]c(=O)c2ccccc2c1=O was run?
**A.** -15.8%

**Q.** With O=C(c1ccc(Cl)c(S(=O)(=O)N2CCCC2)c1)N1CCN(c2ccccc2F)CC1 as the compound, how does the activity change, less the hit threshold read?
**A.** -7.1%

**Q.** CCCn1c(=S)[nH]c2sc3c(c2c1=O)CCCC3 was tested. Which activity change, less the hit threshold did it give?
**A.** 72% (active)

**Q.** For Cc1[nH]n(-c2ccc(Cl)cc2)c(=O)c1/C=N/c1nnc(-c2ccccc2)s1, which activity change, less the hit threshold is on record?
**A.** 170% (active)

**Q.** Cc1cc(C)c(S(=O)(=O)c2ccccc2)c(OC(=O)c2c(F)cccc2Cl)n1 was tested. Which activity change, less the hit threshold did it give?
**A.** -22%

**Q.** For O=C(NCc1cccs1)C1CCC(CNS(=O)(=O)c2cccs2)CC1 (stereo unspecified), which activity change, less the hit threshold is on record?
**A.** -28.1%

**Q.** For CCCCCCc1cc2cc(-c3nnc(-c4ccccc4O)o3)c(=O)oc2cc1O, which activity change, less the hit threshold is on record?
**A.** -7%

**Q.** For c1ccc2c(c1)c1ccccc1n1c(-c3ccc4c(c3)OCO4)nnc21, which activity change, less the hit threshold is on record?
**A.** -10%

**Q.** Which activity change, less the hit threshold does the source give for CCCCNC(=O)N1CCCC(C(=O)c2cc(C)c(OC)c(C)c2)C1 (stereo unspecified) here?
**A.** -22.8%

**Q.** With O=C(CCC(=O)Nc1ccccc1)NNC(=O)c1ccco1 as the compound, how does the activity change, less the hit threshold read?
**A.** -23.9%

**Q.** With COc1cc2c(cc1OC)CN(C(=O)c1ccc3nc[nH]c3c1)CC2 as the compound, how does the activity change, less the hit threshold read?
**A.** -2.1%

**Q.** Which activity change, less the hit threshold does the source give for Cc1cc(NC(=O)CSc2nnc(Nc3ccccc3)s2)no1 here?
**A.** -25.4%

**Q.** Cc1ccc(C(=O)NC(=S)Nc2ccccc2C(F)(F)F)cc1 was tested. Which activity change, less the hit threshold did it give?
**A.** -24.5%

**Q.** How did the activity change, less the hit threshold turn out when S=C(Nc1ccc(Cl)cc1)c1nc2ccccc2s1 was run?
**A.** 7.4% (active)

**Q.** With O=C(/C=C/c1ccccc1)CC(=O)c1ccccc1O as the compound, how does the activity change, less the hit threshold read?
**A.** -15.2%

**Q.** For CCN(CC)CCCN1C(=O)c2oc3ccccc3c(=O)c2C1c1cccs1 (stereo unspecified), which activity change, less the hit threshold is on record?
**A.** 12.9% (active)

**Q.** With COc1ccc(C(CC(=O)O)NC(=O)C(c2ccccc2)c2ccccc2)cc1 (stereo unspecified) as the compound, how does the activity change, less the hit threshold read?
**A.** -23.8%

**Q.** Which activity change, less the hit threshold does the source give for COc1ccc(CN(Cc2cccnc2)C(=S)NCCc2ccccc2)cc1OC here?
**A.** -13.1%

**Q.** Which activity change, less the hit threshold does the source give for O=C(/C=C/Nc1ccc(F)c(F)c1)c1cccs1 here?
**A.** -17.4%

**Q.** With O=C(O)c1sccc1OCc1ccccc1 as the compound, how does the activity change, less the hit threshold read?
**A.** -0.9%

**Q.** With O=C(COc1ccc(Cl)cc1Cl)NC(=S)N1CCCc2ccccc21 as the compound, how does the activity change, less the hit threshold read?
**A.** -13.8%

**Q.** C=CCn1c(N2CCCCCC2)nc2c1c(=O)n(C)c(=O)n2C was tested. Which activity change, less the hit threshold did it give?
**A.** -13.9%

**Q.** CC(C)(C)NC(=O)C(=O)NNC(=O)c1ccccc1 was tested. Which activity change, less the hit threshold did it give?
**A.** -9.7%

**Q.** How did the activity change, less the hit threshold turn out when Cc1ccc(C(=O)COC(=O)C2CCC2)cc1 was run?
**A.** 2.2% (active)

**Q.** Cc1ccc(C(C)NC(=S)NC2CCCCC2)cc1C (stereo unspecified) was tested. Which activity change, less the hit threshold did it give?
**A.** 46.1% (active)

**Q.** How did the activity change, less the hit threshold turn out when O=C(CSc1cccc2cccnc12)N/N=C/c1cccnc1 was run?
**A.** -18.6%

**Q.** How did the activity change, less the hit threshold turn out when CCn1c(=S)[nH]c2c(c1=O)C(C)(C)Cc1ccccc1-2 was run?
**A.** 35.3% (active)

**Q.** How did the activity change, less the hit threshold turn out when COC(=O)c1ccc(NC(=O)COC(=O)C2CC(=O)N(Cc3ccccc3)C2)cc1 (stereo unspecified) was run?
**A.** -26.7%

**Q.** With CSc1nc2sc3c(c2c(=S)[nH]1)CC(C)(C)OC3 as the compound, how does the activity change, less the hit threshold read?
**A.** 73.2% (active)

**Q.** Which activity change, less the hit threshold does the source give for CC12CN3CC(C)(CN(C1)C3c1ccc3c(c1)OCO3)C2=O (stereo unspecified) here?
**A.** -15.9%

**Q.** For C/C(=N\N1CCN(C2c3ccccc3-c3ccccc32)CC1)c1ccncc1, which activity change, less the hit threshold is on record?
**A.** -19.2%

**Q.** With Cc1cc(F)c(F)c(C(=O)N2CCOCC2)c1 as the compound, how does the activity change, less the hit threshold read?
**A.** -20.6%

**Q.** With O=C(CCC(=O)N1CCN(S(=O)(=O)c2ccccc2)CC1)c1cccs1 as the compound, how does the activity change, less the hit threshold read?
**A.** -13.6%

**Q.** Cc1ccc(NC(=O)c2c([N+](=O)[O-])c(C(C)(C)C)nn2C)cc1 was tested. Which activity change, less the hit threshold did it give?
**A.** -17.2%

**Q.** Fc1ccccc1-c1n[nH]c(=S)n1C1CC1 was tested. Which activity change, less the hit threshold did it give?
**A.** -17.8%

**Q.** With Cc1cc(SCC(=O)c2cccc([N+](=O)[O-])c2)nc(=O)[nH]1 as the compound, how does the activity change, less the hit threshold read?
**A.** -15.5%

**Q.** Which activity change, less the hit threshold does the source give for Cn1c(=S)[nH]c2scc(-c3cccs3)c2c1=O here?
**A.** 70.4% (active)

**Q.** O=C(Nc1ccccc1)OCCCCCOC(=O)Nc1ccccc1 was tested. Which activity change, less the hit threshold did it give?
**A.** -18.2%

**Q.** How did the activity change, less the hit threshold turn out when CCN1CCN(CC(=O)c2ccc(OC)cc2)CC1 was run?
**A.** -18.4%

**Q.** Which activity change, less the hit threshold does the source give for CC(C)Cn1c(=S)[nH]c2cc(Cl)ccc21 here?
**A.** 6.5% (active)

**Q.** Which activity change, less the hit threshold does the source give for Fc1cccc2sc(Nc3nnc(-c4ccco4)o3)nc12 here?
**A.** 25.3% (active)

**Q.** Cc1ccc(CN2CCN(/N=C/c3ccc(O)c(O)c3)CC2)cc1 was tested. Which activity change, less the hit threshold did it give?
**A.** -3.7%

**Q.** Which activity change, less the hit threshold does the source give for CC(=O)c1c(C)nc(C)nc1NC(=O)C(C)C here?
**A.** -17.2%
